Assay results taken from ChEMBL document CHEMBL1961873, “Compounds: GSK PKIS; Assays: Nanosyn kinase panel” (2012).
Values joined by “and” are separate entries in the source; they are usually repeats but may differ in a detail not shown here. Equal entries are not always repeated.

Legend:
[1] = biological target: 5'-AMP-activated protein kinase catalytic subunit alpha-2 (Homo sapiens) (UniProt P54646); conditions: at 1 µM
[2] = biological target: T1, NUAK family SNF1-like kinase 1 (Homo sapiens) (UniProt O60285); conditions: at 0.1 µM
T1 sequence (whole entry): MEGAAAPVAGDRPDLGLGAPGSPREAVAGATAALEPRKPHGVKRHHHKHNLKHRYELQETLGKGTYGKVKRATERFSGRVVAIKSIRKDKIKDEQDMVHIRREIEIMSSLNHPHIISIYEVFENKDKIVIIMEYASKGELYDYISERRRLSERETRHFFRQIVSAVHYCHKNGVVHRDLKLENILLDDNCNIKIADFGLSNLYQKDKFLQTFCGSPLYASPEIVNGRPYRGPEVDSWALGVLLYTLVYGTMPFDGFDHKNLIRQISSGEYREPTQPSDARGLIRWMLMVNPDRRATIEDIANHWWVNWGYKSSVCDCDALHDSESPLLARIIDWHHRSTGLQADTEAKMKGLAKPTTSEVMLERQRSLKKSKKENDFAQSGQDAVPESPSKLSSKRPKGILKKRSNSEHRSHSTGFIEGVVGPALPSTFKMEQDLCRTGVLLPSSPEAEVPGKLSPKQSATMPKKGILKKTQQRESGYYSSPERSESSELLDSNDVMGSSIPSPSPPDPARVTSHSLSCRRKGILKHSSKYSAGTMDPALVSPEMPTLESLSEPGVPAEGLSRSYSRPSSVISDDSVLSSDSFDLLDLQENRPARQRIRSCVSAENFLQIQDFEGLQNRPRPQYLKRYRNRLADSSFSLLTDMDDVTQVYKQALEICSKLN

[3] = biological target: T1, NUAK family SNF1-like kinase 1 (Homo sapiens); conditions: at 1 µM
[4] = biological target: T2, Serine/threonine-protein kinase BRSK1 (Homo sapiens) (UniProt Q8TDC3); conditions: at 0.1 µM
T2 sequence (whole entry): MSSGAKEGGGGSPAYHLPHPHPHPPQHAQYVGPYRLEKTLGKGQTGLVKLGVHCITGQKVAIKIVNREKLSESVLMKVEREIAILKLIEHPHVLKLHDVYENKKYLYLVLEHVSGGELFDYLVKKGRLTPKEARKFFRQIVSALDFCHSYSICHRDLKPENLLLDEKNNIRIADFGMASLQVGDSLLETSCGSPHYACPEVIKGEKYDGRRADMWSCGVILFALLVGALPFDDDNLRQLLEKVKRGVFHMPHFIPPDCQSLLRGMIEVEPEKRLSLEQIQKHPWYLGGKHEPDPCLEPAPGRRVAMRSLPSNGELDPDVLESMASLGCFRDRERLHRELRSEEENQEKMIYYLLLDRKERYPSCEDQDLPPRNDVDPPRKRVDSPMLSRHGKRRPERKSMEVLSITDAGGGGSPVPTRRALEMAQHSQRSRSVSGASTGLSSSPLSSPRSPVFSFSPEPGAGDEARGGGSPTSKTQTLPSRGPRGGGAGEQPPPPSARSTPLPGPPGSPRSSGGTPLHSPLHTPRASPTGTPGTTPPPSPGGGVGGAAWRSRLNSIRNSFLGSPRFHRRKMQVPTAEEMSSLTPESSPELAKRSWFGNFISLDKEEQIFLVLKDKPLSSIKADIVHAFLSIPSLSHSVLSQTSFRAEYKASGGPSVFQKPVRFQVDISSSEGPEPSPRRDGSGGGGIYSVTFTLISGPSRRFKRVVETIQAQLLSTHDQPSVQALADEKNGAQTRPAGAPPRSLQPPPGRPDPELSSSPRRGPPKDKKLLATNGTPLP

[5] = biological target: T2, Serine/threonine-protein kinase BRSK1 (Homo sapiens); conditions: at 1 µM
[6] = biological target: T3, Serine/threonine-protein kinase BRSK2 (Homo sapiens) (UniProt Q8IWQ3); conditions: at 0.1 µM
T3 sequence (whole entry): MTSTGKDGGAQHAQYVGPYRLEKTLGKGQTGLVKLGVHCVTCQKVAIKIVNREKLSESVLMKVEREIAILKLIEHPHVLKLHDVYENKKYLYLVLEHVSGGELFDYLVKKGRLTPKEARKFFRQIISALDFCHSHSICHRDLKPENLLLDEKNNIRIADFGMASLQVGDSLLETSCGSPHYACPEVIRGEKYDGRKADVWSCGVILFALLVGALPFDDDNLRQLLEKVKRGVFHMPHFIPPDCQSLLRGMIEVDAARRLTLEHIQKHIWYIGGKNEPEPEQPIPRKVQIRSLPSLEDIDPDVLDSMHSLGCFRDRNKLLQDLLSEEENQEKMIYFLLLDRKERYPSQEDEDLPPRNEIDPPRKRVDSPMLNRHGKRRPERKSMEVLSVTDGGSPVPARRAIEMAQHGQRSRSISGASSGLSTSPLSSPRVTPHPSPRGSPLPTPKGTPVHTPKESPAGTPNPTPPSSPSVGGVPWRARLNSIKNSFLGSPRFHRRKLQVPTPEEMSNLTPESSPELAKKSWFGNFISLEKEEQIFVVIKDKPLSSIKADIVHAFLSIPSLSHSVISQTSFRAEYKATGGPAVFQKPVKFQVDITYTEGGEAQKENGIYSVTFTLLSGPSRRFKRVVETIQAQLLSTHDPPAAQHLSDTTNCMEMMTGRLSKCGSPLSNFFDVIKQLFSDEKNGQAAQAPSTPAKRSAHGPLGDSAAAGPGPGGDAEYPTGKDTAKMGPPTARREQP

[7] = biological target: T3, Serine/threonine-protein kinase BRSK2 (Homo sapiens); conditions: at 1 µM
[8] = biological target: Calcium/calmodulin-dependent protein kinase type 1D (Homo sapiens) (UniProt Q8IU85); conditions: at 0.1 µM
[9] = biological target: Calcium/calmodulin-dependent protein kinase type 1D (Homo sapiens) (UniProt Q8IU85); conditions: at 1 µM
[10] = biological target: Calcium/calmodulin-dependent protein kinase type II subunit alpha (Homo sapiens) (UniProt Q9UQM7); conditions: at 0.1 µM
[11] = biological target: Calcium/calmodulin-dependent protein kinase type II subunit alpha (Homo sapiens) (UniProt Q9UQM7); conditions: at 1 µM
[12] = biological target: Calcium/calmodulin-dependent protein kinase type II subunit delta (Homo sapiens) (UniProt Q13557); conditions: at 0.1 µM
[13] = biological target: Calcium/calmodulin-dependent protein kinase type II subunit delta (Homo sapiens) (UniProt Q13557); conditions: at 1 µM
[14] = biological target: T4, Calcium/calmodulin-dependent protein kinase type IV (Homo sapiens) (UniProt Q16566); conditions: at 0.1 µM
T4 sequence (whole entry): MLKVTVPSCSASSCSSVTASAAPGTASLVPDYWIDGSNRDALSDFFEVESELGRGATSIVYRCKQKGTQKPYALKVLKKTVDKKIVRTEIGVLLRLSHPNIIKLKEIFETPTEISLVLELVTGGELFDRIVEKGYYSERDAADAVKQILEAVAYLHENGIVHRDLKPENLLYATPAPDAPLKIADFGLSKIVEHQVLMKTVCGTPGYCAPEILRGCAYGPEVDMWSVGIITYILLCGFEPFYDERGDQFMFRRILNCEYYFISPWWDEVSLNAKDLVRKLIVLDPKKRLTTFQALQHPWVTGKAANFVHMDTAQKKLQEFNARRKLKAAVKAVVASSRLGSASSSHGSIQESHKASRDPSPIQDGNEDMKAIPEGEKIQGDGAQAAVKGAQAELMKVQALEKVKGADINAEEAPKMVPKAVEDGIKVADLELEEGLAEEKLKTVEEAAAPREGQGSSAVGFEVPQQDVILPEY

[15] = biological target: T4, Calcium/calmodulin-dependent protein kinase type IV (Homo sapiens); conditions: at 1 µM
[16] = biological target: T5, Serine/threonine-protein kinase Chk1 (Homo sapiens) (UniProt O14757); conditions: at 0.1 µM
T5 sequence (whole entry): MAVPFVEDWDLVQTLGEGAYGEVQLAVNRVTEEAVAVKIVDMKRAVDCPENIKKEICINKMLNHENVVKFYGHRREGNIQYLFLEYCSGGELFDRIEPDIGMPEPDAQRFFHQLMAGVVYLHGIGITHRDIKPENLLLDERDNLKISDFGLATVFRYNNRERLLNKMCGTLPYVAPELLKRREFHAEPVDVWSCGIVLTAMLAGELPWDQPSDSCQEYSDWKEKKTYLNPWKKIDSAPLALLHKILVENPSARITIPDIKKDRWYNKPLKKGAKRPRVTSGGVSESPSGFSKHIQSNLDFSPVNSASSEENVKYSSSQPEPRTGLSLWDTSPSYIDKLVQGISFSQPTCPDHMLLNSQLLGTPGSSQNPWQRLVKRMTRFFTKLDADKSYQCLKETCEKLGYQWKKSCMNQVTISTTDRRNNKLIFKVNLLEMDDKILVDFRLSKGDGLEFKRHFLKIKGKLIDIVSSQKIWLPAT

[17] = biological target: T5, Serine/threonine-protein kinase Chk1 (Homo sapiens); conditions: at 1 µM
[18] = biological target: Serine/threonine-protein kinase Chk2 (Homo sapiens) (UniProt O96017); conditions: at 0.1 µM
[19] = biological target: Serine/threonine-protein kinase Chk2 (Homo sapiens) (UniProt O96017); conditions: at 1 µM
[20] = biological target: Death-associated protein kinase 1 (Homo sapiens) (UniProt P53355); conditions: at 0.1 µM;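 further: reported figure is the mean inhibition of DAPK1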
Sequence of Death-associated protein kinase 1 (Homo sapiens) (P53355 whole entry, looked up): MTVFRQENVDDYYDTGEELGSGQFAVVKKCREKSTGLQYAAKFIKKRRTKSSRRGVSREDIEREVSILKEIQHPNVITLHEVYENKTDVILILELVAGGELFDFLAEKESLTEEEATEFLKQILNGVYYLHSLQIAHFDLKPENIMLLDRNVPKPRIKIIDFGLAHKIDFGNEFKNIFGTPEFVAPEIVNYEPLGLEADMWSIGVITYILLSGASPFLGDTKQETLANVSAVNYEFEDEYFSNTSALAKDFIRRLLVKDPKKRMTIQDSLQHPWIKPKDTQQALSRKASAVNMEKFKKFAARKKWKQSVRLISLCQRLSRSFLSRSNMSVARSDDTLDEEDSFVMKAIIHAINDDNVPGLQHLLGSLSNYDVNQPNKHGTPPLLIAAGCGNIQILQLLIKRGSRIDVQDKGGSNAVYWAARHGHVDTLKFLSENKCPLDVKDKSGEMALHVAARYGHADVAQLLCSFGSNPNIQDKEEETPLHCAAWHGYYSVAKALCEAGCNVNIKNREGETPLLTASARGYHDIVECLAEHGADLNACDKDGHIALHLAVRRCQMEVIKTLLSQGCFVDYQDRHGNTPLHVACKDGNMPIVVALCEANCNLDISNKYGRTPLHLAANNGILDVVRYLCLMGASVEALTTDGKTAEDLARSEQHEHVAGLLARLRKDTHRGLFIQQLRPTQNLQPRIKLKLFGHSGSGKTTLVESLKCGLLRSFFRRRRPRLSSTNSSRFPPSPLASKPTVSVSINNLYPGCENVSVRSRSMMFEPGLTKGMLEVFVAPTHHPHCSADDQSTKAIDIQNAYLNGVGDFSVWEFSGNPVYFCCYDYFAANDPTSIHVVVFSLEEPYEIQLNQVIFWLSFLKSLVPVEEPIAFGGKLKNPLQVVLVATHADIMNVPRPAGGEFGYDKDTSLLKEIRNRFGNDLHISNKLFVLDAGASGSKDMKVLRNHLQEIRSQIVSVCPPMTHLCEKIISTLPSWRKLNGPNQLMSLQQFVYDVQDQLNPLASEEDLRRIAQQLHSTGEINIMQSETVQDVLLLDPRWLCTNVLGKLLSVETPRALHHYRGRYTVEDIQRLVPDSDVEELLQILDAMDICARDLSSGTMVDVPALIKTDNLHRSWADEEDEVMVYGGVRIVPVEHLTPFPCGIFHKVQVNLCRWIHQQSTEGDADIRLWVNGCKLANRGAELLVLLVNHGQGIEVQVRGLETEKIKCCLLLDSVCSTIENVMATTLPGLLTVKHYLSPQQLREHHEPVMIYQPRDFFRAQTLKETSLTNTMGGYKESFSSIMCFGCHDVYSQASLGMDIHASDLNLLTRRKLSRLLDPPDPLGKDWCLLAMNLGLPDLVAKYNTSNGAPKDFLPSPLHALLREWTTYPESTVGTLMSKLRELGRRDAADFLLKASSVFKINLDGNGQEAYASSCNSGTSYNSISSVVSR

Sequence of Serine/threonine-protein kinase Chk2 (Homo sapiens) (O96017 whole entry): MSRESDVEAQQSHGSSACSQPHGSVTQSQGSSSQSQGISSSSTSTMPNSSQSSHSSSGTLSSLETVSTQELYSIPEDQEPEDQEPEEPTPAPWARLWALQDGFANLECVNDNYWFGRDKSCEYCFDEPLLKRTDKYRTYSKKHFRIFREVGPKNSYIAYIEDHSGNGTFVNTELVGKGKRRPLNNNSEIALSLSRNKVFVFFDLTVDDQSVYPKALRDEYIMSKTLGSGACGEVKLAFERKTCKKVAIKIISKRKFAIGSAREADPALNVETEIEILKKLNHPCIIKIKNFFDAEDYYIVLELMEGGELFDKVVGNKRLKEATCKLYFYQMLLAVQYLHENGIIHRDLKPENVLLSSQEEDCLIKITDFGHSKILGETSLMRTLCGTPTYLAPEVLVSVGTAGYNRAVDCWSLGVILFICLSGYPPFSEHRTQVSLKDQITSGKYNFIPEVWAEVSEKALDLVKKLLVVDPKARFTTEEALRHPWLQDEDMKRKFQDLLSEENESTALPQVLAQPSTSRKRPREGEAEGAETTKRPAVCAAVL
Sequence of Calcium/calmodulin-dependent protein kinase type 1D (Homo sapiens) (Q8IU85 whole entry, looked up): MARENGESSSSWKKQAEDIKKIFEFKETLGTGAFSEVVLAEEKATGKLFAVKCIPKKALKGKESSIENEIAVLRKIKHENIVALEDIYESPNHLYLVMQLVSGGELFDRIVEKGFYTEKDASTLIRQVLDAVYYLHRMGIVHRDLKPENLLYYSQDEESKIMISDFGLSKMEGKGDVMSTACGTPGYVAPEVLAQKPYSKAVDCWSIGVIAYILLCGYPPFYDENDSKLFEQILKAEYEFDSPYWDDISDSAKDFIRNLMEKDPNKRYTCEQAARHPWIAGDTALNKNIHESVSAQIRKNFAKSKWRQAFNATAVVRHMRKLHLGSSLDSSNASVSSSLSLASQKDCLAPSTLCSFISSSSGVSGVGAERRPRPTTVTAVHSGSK
Sequence of 5'-AMP-activated protein kinase catalytic subunit alpha-2 (Homo sapiens) (P54646 whole entry, looked up): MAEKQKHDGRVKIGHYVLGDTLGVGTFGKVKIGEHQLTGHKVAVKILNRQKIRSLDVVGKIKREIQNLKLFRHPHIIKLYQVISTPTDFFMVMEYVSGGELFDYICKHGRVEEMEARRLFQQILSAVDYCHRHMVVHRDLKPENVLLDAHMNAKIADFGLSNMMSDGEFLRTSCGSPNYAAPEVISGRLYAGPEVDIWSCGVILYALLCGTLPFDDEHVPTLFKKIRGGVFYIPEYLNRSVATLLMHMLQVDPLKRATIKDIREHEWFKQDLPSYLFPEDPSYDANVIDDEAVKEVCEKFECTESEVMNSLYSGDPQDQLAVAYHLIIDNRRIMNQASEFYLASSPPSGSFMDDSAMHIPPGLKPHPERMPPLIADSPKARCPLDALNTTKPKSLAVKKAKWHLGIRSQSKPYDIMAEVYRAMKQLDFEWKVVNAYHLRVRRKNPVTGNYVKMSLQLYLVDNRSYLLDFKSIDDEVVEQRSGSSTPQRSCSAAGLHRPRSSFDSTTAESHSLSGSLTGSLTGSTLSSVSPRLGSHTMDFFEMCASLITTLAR
Sequence of Calcium/calmodulin-dependent protein kinase type II subunit alpha (Homo sapiens) (Q9UQM7 whole entry): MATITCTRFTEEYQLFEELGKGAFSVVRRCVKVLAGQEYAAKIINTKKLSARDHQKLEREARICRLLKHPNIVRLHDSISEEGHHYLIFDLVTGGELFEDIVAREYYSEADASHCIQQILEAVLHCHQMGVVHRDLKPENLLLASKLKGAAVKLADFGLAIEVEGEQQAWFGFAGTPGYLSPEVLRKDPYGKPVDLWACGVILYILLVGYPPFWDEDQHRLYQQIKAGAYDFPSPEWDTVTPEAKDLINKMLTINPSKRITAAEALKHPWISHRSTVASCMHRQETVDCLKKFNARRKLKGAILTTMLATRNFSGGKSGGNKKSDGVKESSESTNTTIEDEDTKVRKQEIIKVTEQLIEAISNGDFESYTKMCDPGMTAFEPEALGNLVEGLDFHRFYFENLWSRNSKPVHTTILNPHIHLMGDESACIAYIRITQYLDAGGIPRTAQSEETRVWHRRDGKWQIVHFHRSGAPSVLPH
Sequence of Calcium/calmodulin-dependent protein kinase type II subunit delta (Homo sapiens) (Q13557 whole entry): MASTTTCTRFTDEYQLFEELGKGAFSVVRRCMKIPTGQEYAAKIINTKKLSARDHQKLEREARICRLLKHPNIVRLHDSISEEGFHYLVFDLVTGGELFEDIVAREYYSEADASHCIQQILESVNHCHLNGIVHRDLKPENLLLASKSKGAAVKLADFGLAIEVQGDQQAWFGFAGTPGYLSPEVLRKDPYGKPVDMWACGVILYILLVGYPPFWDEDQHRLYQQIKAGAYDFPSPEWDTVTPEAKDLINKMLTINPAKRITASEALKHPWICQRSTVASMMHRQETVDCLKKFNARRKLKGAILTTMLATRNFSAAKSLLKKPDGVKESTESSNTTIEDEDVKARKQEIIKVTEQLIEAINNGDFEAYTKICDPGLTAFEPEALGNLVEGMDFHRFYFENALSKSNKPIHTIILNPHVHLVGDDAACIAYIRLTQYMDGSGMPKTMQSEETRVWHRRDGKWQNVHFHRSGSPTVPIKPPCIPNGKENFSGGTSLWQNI

Row | Structure (SMILES) | inhibition [1] | inhibition [2] | inhibition [3] | inhibition [4] | inhibition [5] | inhibition [6] | inhibition [7] | inhibition [8] | inhibition [9] | inhibition [10] | inhibition [11] | inhibition [12] | inhibition [13] | inhibition [14] | inhibition [15] | inhibition [16] | inhibition [17] | inhibition [18] | inhibition [19] | inhibition [20]
1 | CC1(C)CC(n2cnc(-c3ccc(F)cc3)c2-c2ccnc(N)n2)CC(C)(C)N1 | 0.53% | 0.87% | 1.37% | 1.5% | 4.7% | 1.41% | 5.87% | -0.53% | 2.41% | -2.87% | -1.67% | 0.69% | -0.31% | 0.52% | -0.57% | -3.33% | -6.27% | -4.96% | -4.4% | -7.58%
2 | COc1c(C(N)=O)cc(-c2ccc(Cl)cc2)cc1-c1ccc(S(N)(=O)=O)cc1 | 3.24% | 0.82% | 1.1% | 3.28% | -0.57% | -0.02% | 1.59% | 0.45% | 3.09% | 3.01% | 6.07% | 4.78% | 8.49% | -0.13% | 3.77% | -0.02% | 1.33% | 5.72% | 10.5% | 1.52%
3 | NS(=O)(=O)c1ccc(N/N=C2\C(=O)Nc3cccc(CCc4ccncc4)c32)cc1 | 11.6% | 47.4% | 62.5% | 1.52% | 7.67% | 3.33% | 15.8% | 0.4% | 1.14% | -1.5% | 1.32% | -0.63% | 4.29% | 1.59% | 0.34% | 1.74% | 1.93% | -0.6% | 0.61% | -0.39%
4 | OCCCNc1nccc(-c2c(-c3ccc(F)cc3)nn3cc(C(F)(F)F)ccc23)n1 | 3.17% | 0.07% | 3.25% | 1.56% | 3.4% | 1.44% | 3.37% | -0.48% | 3.05% | 2.38% | 3.74% | 2.44% | 6.94% | 0.82% | 1.44% | -0.5% | -1.18% | 2.3% | 2.83% | -0.68%
5 | CCN1CCC(C(=O)Nc2n[nH]c3nnc(-c4cccc(F)c4F)cc23)CC1 | 3.06% | 3.72% | 5.44% | -0.16% | 1.41% | 1.7% | 3.77% | 0.68% | 0.83% | -1.94% | -1.33% | -0.8% | -0.61% | 0.3% | -1.03% | -2.25% | 0.59% | -0.57% | 0.65% | -0.72%
6 | CN1CCN(Cc2ccc(-c3cc4ncnc(Nc5ccc(OCc6cccc(F)c6)c(Cl)c5)c4s3)o2)CC1 | 4.56% and 5.82% | 0.69% and 0.76% | 4.56% and 2.98% | 0.8% and -0.05% | 2.8% and -0.24% | 2.16% and 1.05% | 4.75% and 4.26% | 0.32% and 0.88% | 2.5% and 0.41% | 0.12% and 4.61% | 5.07% and 4.38% | 1.16% and 3.96% | 3.36% and 5.38% | -0.07% and -1.54% | 2.1% and 1.05% | 8.64% and 3.56% | 7.78% and 8.12% | 9.39% and 5.57% | 28.6% and 26.4% | 9.3% and 6.62%
